Here are results for 8 sequences from paper PMC7862700, “An all-to-all approach to the identification of sequence-specific readers for epigenetic DNA modifications on cytosine”.

Assay in all cases: DAPPL (digital affinity profiling via proximity ligation, sequencing); 10 mM Tris-HCl pH 7.5, 50 mM NaCl, 1 mM DTT, 4% glycerol, room temperature, 30 min; GST-TFs on glutathione beads, 16-mer random dsDNA library, 0.1% formaldehyde crosslink after washing; high values mean tight binding
What all share (details): protein: recombinant; tags: N-terminal GST; dsDNA, one strand shown

One test deals with T1, ERF (Homo sapiens, UniProt P50548 1-548).
T1 sequence: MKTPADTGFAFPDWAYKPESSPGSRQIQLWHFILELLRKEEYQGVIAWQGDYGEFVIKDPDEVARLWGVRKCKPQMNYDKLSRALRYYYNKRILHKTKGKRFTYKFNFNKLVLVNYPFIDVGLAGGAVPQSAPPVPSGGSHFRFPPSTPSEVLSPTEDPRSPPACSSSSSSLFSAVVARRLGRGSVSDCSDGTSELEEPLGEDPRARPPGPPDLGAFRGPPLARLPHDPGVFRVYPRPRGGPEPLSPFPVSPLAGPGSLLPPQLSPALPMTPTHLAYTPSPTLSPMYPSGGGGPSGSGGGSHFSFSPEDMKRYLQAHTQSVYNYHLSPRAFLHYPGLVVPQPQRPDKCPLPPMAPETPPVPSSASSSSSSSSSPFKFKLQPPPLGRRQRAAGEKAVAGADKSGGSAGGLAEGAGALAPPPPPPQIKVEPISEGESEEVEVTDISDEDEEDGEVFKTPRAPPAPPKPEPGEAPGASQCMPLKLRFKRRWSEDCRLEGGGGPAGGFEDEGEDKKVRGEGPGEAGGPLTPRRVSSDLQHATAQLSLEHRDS
An outline of the steps:
(§1)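 The binding signal reported is, for every hexamer, its read frequency for a factor over its read frequency for the tag-only sample. Reads came from pools of yeast-expressed, GST-fused human transcription factors on glutathione beads, barcoded with DNA and mixed with that sample, which were incubated with 200 nmole of a random double-stranded 16-mer DNA library in Tris/NaCl/DTT/glycerol buffer at room temperature for 30 min. After washing, the pools were crosslinked with 0.1% formaldehyde, proximity-ligated with BsaI/T4 ligase for 1 h at 37 °C, PCR-amplified and sequenced on an Illumina NextSeq500.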

In another test the target is T2, ETV3L (Homo sapiens, UniProt Q6ZN32 1-361).
T2 sequence: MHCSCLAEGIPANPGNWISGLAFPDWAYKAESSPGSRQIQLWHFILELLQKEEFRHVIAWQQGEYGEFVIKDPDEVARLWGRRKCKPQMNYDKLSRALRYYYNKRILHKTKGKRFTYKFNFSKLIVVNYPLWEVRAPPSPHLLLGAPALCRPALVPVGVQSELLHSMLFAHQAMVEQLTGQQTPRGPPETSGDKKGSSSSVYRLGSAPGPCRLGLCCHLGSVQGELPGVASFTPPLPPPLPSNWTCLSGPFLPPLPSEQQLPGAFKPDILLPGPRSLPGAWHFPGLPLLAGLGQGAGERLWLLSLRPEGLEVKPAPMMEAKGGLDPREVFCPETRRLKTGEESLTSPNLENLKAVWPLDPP
In a few lines: as §1

The next test concerns the target T3, ETS2 (Homo sapiens, UniProt P15036 1-469).
T3 sequence: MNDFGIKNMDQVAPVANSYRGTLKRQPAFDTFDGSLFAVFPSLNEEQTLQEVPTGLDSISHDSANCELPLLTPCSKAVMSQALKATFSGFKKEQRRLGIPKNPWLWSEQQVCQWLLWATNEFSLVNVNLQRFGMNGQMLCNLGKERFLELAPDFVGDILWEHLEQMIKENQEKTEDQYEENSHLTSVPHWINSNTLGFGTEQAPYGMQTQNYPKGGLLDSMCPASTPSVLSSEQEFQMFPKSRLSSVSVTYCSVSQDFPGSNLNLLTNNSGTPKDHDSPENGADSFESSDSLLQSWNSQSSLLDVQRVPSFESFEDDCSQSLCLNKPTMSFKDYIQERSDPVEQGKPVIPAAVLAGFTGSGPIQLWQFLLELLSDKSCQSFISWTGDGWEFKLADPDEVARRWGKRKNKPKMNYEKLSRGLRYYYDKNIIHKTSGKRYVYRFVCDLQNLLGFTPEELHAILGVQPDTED
In a few lines:
as §1

Another test deals with T4, SPDEF (Homo sapiens, UniProt O95238 1-335).
T4 sequence: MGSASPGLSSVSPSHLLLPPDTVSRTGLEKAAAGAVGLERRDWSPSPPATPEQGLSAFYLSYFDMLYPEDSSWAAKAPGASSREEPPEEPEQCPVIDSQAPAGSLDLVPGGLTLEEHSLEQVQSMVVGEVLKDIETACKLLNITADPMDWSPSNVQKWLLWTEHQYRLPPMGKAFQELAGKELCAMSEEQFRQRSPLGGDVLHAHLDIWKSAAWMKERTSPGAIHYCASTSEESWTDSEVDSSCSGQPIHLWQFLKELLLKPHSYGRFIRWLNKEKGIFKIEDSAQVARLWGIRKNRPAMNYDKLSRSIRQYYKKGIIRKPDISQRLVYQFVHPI
In a few lines:
as §1

The next test concerns the target T5, ETV7 (Homo sapiens, UniProt Q9Y603 1-341).
T5 sequence: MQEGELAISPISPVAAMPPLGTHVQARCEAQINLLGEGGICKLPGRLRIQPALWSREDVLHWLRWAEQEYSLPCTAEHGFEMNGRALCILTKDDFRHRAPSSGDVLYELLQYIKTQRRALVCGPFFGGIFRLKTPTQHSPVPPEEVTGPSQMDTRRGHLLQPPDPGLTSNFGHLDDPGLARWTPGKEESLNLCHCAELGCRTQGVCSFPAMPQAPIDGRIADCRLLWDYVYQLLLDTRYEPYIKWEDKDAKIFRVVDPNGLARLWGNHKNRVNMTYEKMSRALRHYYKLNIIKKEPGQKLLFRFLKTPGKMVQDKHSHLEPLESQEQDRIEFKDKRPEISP
An outline of the steps: as §1

The next test deals with T6, ELF5 (Homo sapiens, UniProt Q9UKW6-2 1-255).
T6 sequence: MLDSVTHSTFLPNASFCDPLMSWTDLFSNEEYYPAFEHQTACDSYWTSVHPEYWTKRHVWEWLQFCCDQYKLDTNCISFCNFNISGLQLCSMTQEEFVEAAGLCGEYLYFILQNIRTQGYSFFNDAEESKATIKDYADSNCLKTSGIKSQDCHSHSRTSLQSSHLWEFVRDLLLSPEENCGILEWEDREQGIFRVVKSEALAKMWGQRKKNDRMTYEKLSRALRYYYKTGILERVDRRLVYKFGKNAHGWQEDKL
In a few lines:
as §1

A further test concerns the target T7, ETV3 (Homo sapiens, UniProt P41162-2 1-143).
T7 sequence: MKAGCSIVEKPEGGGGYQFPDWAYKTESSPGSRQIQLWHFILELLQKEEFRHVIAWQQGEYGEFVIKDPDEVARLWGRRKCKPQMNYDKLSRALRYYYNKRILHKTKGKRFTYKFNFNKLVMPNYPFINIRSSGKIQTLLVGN
An outline of the steps:
as §1

The next test has as its target ETV6 (Homo sapiens, UniProt P41212 1-452). In a few lines: as §1

ETV6, sequence (P41212 whole entry): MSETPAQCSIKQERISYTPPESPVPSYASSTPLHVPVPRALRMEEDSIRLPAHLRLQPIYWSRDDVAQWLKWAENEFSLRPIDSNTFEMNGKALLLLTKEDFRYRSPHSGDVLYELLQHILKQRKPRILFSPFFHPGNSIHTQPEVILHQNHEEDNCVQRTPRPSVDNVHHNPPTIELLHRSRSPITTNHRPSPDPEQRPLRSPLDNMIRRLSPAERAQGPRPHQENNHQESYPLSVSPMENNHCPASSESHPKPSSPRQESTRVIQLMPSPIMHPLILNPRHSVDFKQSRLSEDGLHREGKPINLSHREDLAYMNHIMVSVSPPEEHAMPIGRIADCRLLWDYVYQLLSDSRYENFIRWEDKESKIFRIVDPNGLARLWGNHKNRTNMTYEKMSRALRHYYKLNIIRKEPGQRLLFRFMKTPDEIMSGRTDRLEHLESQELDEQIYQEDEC

Consider TTAGTT, for which the binding signal is 1.37 fold enrichment (6-mer frequency, TF over GST control) in the test with ERF; 1.35 fold enrichment (6-mer frequency, TF over GST control) in the test with ETV3L; 1.23 fold enrichment (6-mer frequency, TF over GST control) in the test with ETS2; 1.38 fold enrichment (6-mer frequency, TF over GST control) with SPDEF; 1.25 fold enrichment (6-mer frequency, TF over GST control) with ETV7; 1.24 fold enrichment (6-mer frequency, TF over GST control) in the test with ELF5. Also, the binding signal with ETV3 was 1.45 fold enrichment (6-mer frequency, TF over GST control); in the test with ETV6, 1.38 fold enrichment (6-mer frequency, TF over GST control).

As for GCTTCA, the binding signal with ERF is 1.33 fold enrichment (6-mer frequency, TF over GST control); with ETV3L, 1.35 fold enrichment (6-mer frequency, TF over GST control); with ETS2 it was 1.27 fold enrichment (6-mer frequency, TF over GST control); in the test with SPDEF, 1.31 fold enrichment (6-mer frequency, TF over GST control); in the test with ETV7, 1.34 fold enrichment (6-mer frequency, TF over GST control); in the test with ELF5, 1.28 fold enrichment (6-mer frequency, TF over GST control). The binding signal is 1.24 fold enrichment (6-mer frequency, TF over GST control) in the test with ETV3 and 1.33 fold enrichment (6-mer frequency, TF over GST control) in the test with ETV6.

In the case of TATTGT, the binding signal with ERF is 1.44 fold enrichment (6-mer frequency, TF over GST control); with ETV3L, 1.32 fold enrichment (6-mer frequency, TF over GST control); in the test with ETS2 it was 1.37 fold enrichment (6-mer frequency, TF over GST control); in the test with SPDEF it was 1.3 fold enrichment (6-mer frequency, TF over GST control); with ETV7 it was 1.35 fold enrichment (6-mer frequency, TF over GST control); with ELF5, 1.23 fold enrichment (6-mer frequency, TF over GST control). The binding signal with ETV3 was 1.34 fold enrichment (6-mer frequency, TF over GST control); with ETV6, 1.33 fold enrichment (6-mer frequency, TF over GST control).

On to AAACAT, for which the binding signal with ERF was 1.45 fold enrichment (6-mer frequency, TF over GST control); in the test with ETV3L, 1.46 fold enrichment (6-mer frequency, TF over GST control); with ETS2 it was 1.48 fold enrichment (6-mer frequency, TF over GST control); with SPDEF, 1.51 fold enrichment (6-mer frequency, TF over GST control); with ETV7, 1.44 fold enrichment (6-mer frequency, TF over GST control); with ELF5, 1.51 fold enrichment (6-mer frequency, TF over GST control). The binding signal in the test with ETV3 is 1.48 fold enrichment (6-mer frequency, TF over GST control); with ETV6, 1.52 fold enrichment (6-mer frequency, TF over GST control).

For TTACAC, the binding signal with ERF is 1.2 fold enrichment (6-mer frequency, TF over GST control); with ETV3L it was 1.15 fold enrichment (6-mer frequency, TF over GST control); with ETS2 it was 1.22 fold enrichment (6-mer frequency, TF over GST control); in the test with SPDEF, 1.23 fold enrichment (6-mer frequency, TF over GST control); in the test with ETV7, 1.19 fold enrichment (6-mer frequency, TF over GST control); with ELF5, 1.19 fold enrichment (6-mer frequency, TF over GST control). Further, the binding signal with ETV3 was 1.15 fold enrichment (6-mer frequency, TF over GST control); with ETV6, 1.2 fold enrichment (6-mer frequency, TF over GST control).

Regarding ACTAAC, the binding signal with ERF was 1.34 fold enrichment (6-mer frequency, TF over GST control); with ETV3L, 1.29 fold enrichment (6-mer frequency, TF over GST control); with ETS2, 1.29 fold enrichment (6-mer frequency, TF over GST control); with SPDEF, 1.2 fold enrichment (6-mer frequency, TF over GST control); with ETV7 it was 1.21 fold enrichment (6-mer frequency, TF over GST control); with ELF5 it was 1.29 fold enrichment (6-mer frequency, TF over GST control). For the same sequence, the binding signal with ETV3 was 1.24 fold enrichment (6-mer frequency, TF over GST control); with ETV6, 1.22 fold enrichment (6-mer frequency, TF over GST control).

Regarding CTCTGT, the binding signal is 1.5 fold enrichment (6-mer frequency, TF over GST control) in the test with ERF; 1.33 fold enrichment (6-mer frequency, TF over GST control) with ETV3L; 1.5 fold enrichment (6-mer frequency, TF over GST control) with ETS2; 1.45 fold enrichment (6-mer frequency, TF over GST control) with SPDEF; 1.43 fold enrichment (6-mer frequency, TF over GST control) in the test with ETV7; 1.37 fold enrichment (6-mer frequency, TF over GST control) with ELF5. The binding signal in the test with ETV3 is 1.43 fold enrichment (6-mer frequency, TF over GST control); with ETV6, 1.44 fold enrichment (6-mer frequency, TF over GST control).

For the sequence GCCTAC, the binding signal in the test with ERF was 1.12 fold enrichment (6-mer frequency, TF over GST control); in the test with ETV3L, 1.29 fold enrichment (6-mer frequency, TF over GST control); with ETS2, 1.23 fold enrichment (6-mer frequency, TF over GST control); in the test with SPDEF, 1.12 fold enrichment (6-mer frequency, TF over GST control); with ETV7, 1.08 fold enrichment (6-mer frequency, TF over GST control); in the test with ELF5, 1.17 fold enrichment (6-mer frequency, TF over GST control). Moreover, the binding signal was 1.3 fold enrichment (6-mer frequency, TF over GST control) in the test with ETV3 and 1.19 fold enrichment (6-mer frequency, TF over GST control) in the test with ETV6.
